Reference: PubChem BioAssay

Experiment: small-molecule microarray binders of probe aWnt5a, primary screen, biochemical, biotinylated probe, 635/667 nm fluorescence (AID 1113);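 note: score merges 667 nm fluorescence intensity with signal-to-noise per printed feature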
Details: higher = more signal

Q: For `C=CCNC(=O)[C@H]1[C@@H]2C(=O)O[C@@H](c3ccccc3)[C@@H](c3ccccc3)N2[C@@H](c2ccccc2OCCO)[C@]12C(=O)N(C(=O)OCCOC)c1ccc(C#CC3(O)CCCCCC3)cc12`, which composite z-score is on record?
A: The composite z-score was -0.0239.

Q: With `CN1C(=O)C2C=CC(C(O)c3cccn3C)N(Nc3ccc([N+](=O)[O-])cc3[N+](=O)[O-])C2C1=O` (centres undefined) as the compound, how does the composite z-score read?
A: The composite z-score was 0.0357.

Q: With `CCCCC(CC)C(O)C1C=CC2C(=O)N(c3ccccc3)C(=O)C2N1Nc1ccccc1F` (centres undefined) as the compound, how does the composite z-score read?
A: Its composite z-score is 0.0768.

Q: For `COCCOC(=O)N1C(=O)[C@@]2(c3ccccc31)[C@H](C(=O)NC[C@H](O)c1ccccc1)[C@H]1C(=O)O[C@H](c3ccccc3)[C@H](c3ccccc3)N1[C@@H]2c1ccc(O)cc1`, which composite z-score is on record?
A: The composite z-score was -0.0072.

Experiment: small-molecule microarray binders of probe aShh, primary screen, biochemical, biotinylated probe, 635/667 nm fluorescence (AID 1114);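 note: probe is biotin-labelled aShh protein from a stem cell growth factor screen; measures binding of labelled protein to compounds printed on the slide; score merges feature fluorescence at 667 nm with signal-to-noise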
Details: higher = more signal

Q: With `CCCNC(=O)[C@@H]1c2ccccc2C(=O)N(Cc2ccc(OC(F)(F)F)cc2)[C@H]1c1ccc(CO)cc1` as the compound, how does the composite z-score read?
A: Its composite z-score is 0.292.

Q: Which composite z-score does the source give for `O=C1OCCC=C[C@H]2OC34C=CCN(Cn5nnc6ccccc65)C(=O)[C@H]3N(CCCO)C(=O)[C@@H]4C12` (some centres undefined) here?
A: Its composite z-score is -0.388.

Q: Which composite z-score does the source give for `CCOC(=O)C[C@H]1[C@H](OC(=O)c2ccc(-c3ccccc3)cc2)[C@@H](NC(=O)CC(C)C)c2cc(OCCCO)ccc2N1C(=O)c1ccc2ccccc2n1` here?
A: The composite z-score was 0.0723.

Q: With `COCCOC(=O)N1C(=O)[C@@]2(c3cc(C#CC4=CCCCC4)ccc31)[C@H](c1ccccc1OCCO)N1[C@H](c3ccccc3)[C@H](c3ccccc3)OC(=O)[C@H]1[C@@H]2C(=O)NC[C@H](O)c1ccccc1` as the compound, how does the composite z-score read?
A: Its composite z-score is 0.0081.

Q: With `COCCCNC(=O)[C@@]1(Sc2ccc(C)cc2)CC(=O)N(C2Cc3ccccc3C2)[C@@H]1c1ccc(CO)cc1` as the compound, how does the composite z-score read?
A: The composite z-score was -0.2.
